Compounds without any hit were thinned out: in the full panel of roughly 79,000, 15% have a hit. Calls of active or inactive are those of the source. Cut-off read from the data, not from the text of the source: active = growth inhibition above about 70%; inactive = the rest.
Assays:
[1] = NCI Yeast Anticancer Drug Screen. Data for the rad52 strain (AID 147);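 note: 0% = growth of vehicle-treated control cultures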; conditions: S. cerevisiae rad52 mutant growth inhibition, hits give high values
Method in brief: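 Growth of repair-deficient yeast cells was compared between compound-treated and vehicle-treated cultures to give percent inhibition.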

[2] = NCI Yeast Anticancer Drug Screen. Data for the wt1 strain (AID 149);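 note: 0% = growth of vehicle-treated wt1 cultures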; conditions: S. cerevisiae wt1 strain (SPY 50644) growth inhibition, hits give high values
Method in brief: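 Yeast wt1 strain exposed to compounds; growth inhibition measured relative to vehicle-treated controls.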

[3] = NCI Yeast Anticancer Drug Screen. Data for the rad50EPP+ strain (AID 151);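 note: 0% = growth of vehicle-treated control cultures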; conditions: S. cerevisiae rad50 mutant strain, hits give high values
Method in brief: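 Measured: growth inhibition of rad50EPP+ yeast. Reference: vehicle-treated controls. Screen uses strains with defined genetic alterations in DNA damage repair or cell cycle control.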

[4] = NCI Yeast Anticancer Drug Screen. Data for the mgt1 strain (AID 153); conditions: S. cerevisiae mgt1 mutant growth inhibition, hits give high values
Method in brief: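 Compounds were applied to mgt1 mutant yeast, and growth was then compared against vehicle-treated control cultures to give percent inhibition.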

[5] = NCI Yeast Anticancer Drug Screen. Data for the rad50 strain (AID 155);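 note: 0% = growth of vehicle-only cultures of the same strain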; conditions: S. cerevisiae rad50 strain growth inhibition, hits give high values
Method in brief: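 Yeast carrying a defined DNA repair defect were exposed to test compounds, and growth was compared with vehicle-treated controls to give percent inhibition.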

[6] = NCI Yeast Anticancer Drug Screen. Data for the mec2-1 strain (AID 157); conditions: S. cerevisiae mec2-1 strain, hits give high values
Method in brief: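 Compounds were applied to mec2-1 yeast cells. Their growth was then compared with that of vehicle-treated cultures to give growth inhibition.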

[7] = NCI Yeast Anticancer Drug Screen. Data for the rad14 strain (AID 159);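 note: 0% = growth of vehicle-treated control cultures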; conditions: S. cerevisiae rad14 strain growth inhibition, hits give high values
Method in brief: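 Yeast cells carrying a defined DNA-repair defect were exposed to compounds, and growth inhibition was calculated relative to vehicle-treated control cultures.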

[8] = NCI Yeast Anticancer Drug Screen. Data for the sgs1 mgt1 strain (AID 161);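 note: 0% = growth of cultures given vehicle only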; conditions: S. cerevisiae sgs1 mgt1 strain, hits give high values
Method in brief: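 Compounds are added to genetically altered yeast, and growth is compared with cultures given vehicle alone to give percent inhibition.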

[9] = NCI Yeast Anticancer Drug Screen. Data for the CLN2oe strain (AID 163);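 note: 0% = growth of vehicle-only control cultures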; conditions: S. cerevisiae CLN2oe strain, hits give high values
Method in brief: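 Cells of an engineered yeast line with disturbed cell-cycle regulation are treated with compound. Inhibition of growth is then calculated relative to the vehicle-treated reference.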

[10] = NCI Yeast Anticancer Drug Screen. Data for the cln2 rad14 strain (AID 165);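 note: 0% = growth equal to vehicle treated cultures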; conditions: S. cerevisiae cln2 rad14 strain, hits give high values
Method in brief: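 Strain: cln2 rad14 yeast, altered in cell cycle control and DNA damage repair. Read-out: growth inhibition vs vehicle.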

[11] = NCI Yeast Anticancer Drug Screen. Data for the bub3 strain (AID 167); conditions: S. cerevisiae bub3 mutant strain, hits give high values
Method in brief: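 Compounds were applied to a genetically altered yeast strain carrying a cell-cycle control defect. Growth inhibition was scored against vehicle-treated controls.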

[12] = NCI Yeast Anticancer Drug Screen. Data for the mlh1 strain (AID 171);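 note: 0% = growth of vehicle-treated control cultures of the same strain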; conditions: S. cerevisiae mlh1 strain growth inhibition, hits give high values
Method in brief: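 Test agents were incubated with yeast bearing a defined DNA damage repair or cell cycle control alteration; values are growth inhibition normalised to vehicle-treated cultures.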

[13] = NCI Yeast Anticancer Drug Screen. Data for the mlh1 rad18 strain (AID 175); conditions: S. cerevisiae mlh1 rad18 strain growth inhibition, hits give high values
Method in brief: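 A repair-deficient yeast strain is exposed to test compound, and growth is scored relative to vehicle-treated controls.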

[14] = NCI Yeast Anticancer Drug Screen. Data for the rad18 strain (AID 177); conditions: S. cerevisiae rad18 mutant growth inhibition, hits give high values
Method in brief: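 DNA-repair-defective yeast; compound treatment; growth inhibition scored against vehicle.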

[15] = NCI Yeast Anticancer Drug Screen. Data for the sgs1 strain (AID 173);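 note: 0% = growth of vehicle-only control cultures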; conditions: S. cerevisiae sgs1 mutant, hits give high values
Method in brief: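 Strain with an altered DNA repair or cell cycle pathway exposed to compound. Growth then measured. Value = inhibition versus vehicle control.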

[16] = at 5.0 µM (retest, dose inferred, filed as 0.5)
[17] = at 50.0 µM (retest, dose inferred, filed as 5.0)

Measured: growth inhibition

O=C(/C=C/c1cccc(Br)c1)c1cccs1
active: [1]; at 11.0 µM 74% | [1]; at 33.0 µM 97% | [1]; at 100.0 µM 94% | [2]; at 33.0 µM 98% | [2]; at 100.0 µM 95% | [3]; at 33.0 µM 82% | [3]; at 100.0 µM 85% | [4]; at 11.0 µM 85% | [4]; at 33.0 µM 97% | [4]; at 100.0 µM 92% | [5]; at 11.0 µM 83% | [5]; at 33.0 µM 97% | [5]; [17] 96% | [5]; at 50.0 µM 88.2% | [5]; at 100.0 µM 91% | [6]; at 11.0 µM 75% | [6]; at 33.0 µM 99% | [6]; [17] 98% | [6]; at 50.0 µM 91.5% | [6]; at 100.0 µM 96% | [7]; at 11.0 µM 81% | [7]; at 33.0 µM 96% | [7]; at 100.0 µM 92% | [8]; [17] 96% | [8]; at 50.0 µM 91.8% | [9]; at 11.0 µM 84% | [9]; at 33.0 µM 98% | [9]; at 100.0 µM 96% | [10]; [17] 97% | [11]; at 11.0 µM 94% | [11]; at 33.0 µM 98% | [11]; [17] 98% | [11]; at 50.0 µM 90.8% | [11]; at 100.0 µM 96% | [12]; at 11.0 µM 89% | [12]; at 33.0 µM 97% | [12]; at 100.0 µM 95% | [13]; [17] 95% | [13]; at 50.0 µM 87.9% | [14]; at 11.0 µM 91% | [14]; at 33.0 µM 97% | [14]; at 100.0 µM 93%
inactive: [1]; at 1.2 µM -32% | [1]; at 3.7 µM -12% | [2]; at 1.2 µM -15% | [2]; at 3.7 µM -5% | [2]; at 11.0 µM 61% | [3]; at 1.2 µM -9% | [3]; at 3.7 µM -5% | [3]; at 11.0 µM 29% | [4]; at 1.2 µM -1% | [4]; at 3.7 µM 13% | [5]; at 1.2 µM 6% | [5]; at 3.7 µM 10% | [5]; [16] 8% | [6]; at 1.2 µM -16% | [6]; at 3.7 µM 4% | [6]; [16] -9% | [7]; at 1.2 µM -2% | [7]; at 3.7 µM 5% | [8]; [16] 16% | [9]; at 1.2 µM 9% | [9]; at 3.7 µM 10% | [10]; [16] 11% | [10]; at 50.0 µM 46.5% | [11]; at 1.2 µM 30% | [11]; at 3.7 µM 45% | [11]; [16] 36% | [12]; at 1.2 µM 9% | [12]; at 3.7 µM 25% | [13]; [16] 21% | [14]; at 1.2 µM 4% | [14]; at 3.7 µM 26%

Nc1ccccc1CC(O)C(=O)O (stereo unspecified)
active: [1]; at 100.0 µM 88% | [2]; at 100.0 µM 90% | [4]; at 33.0 µM 74% | [4]; at 100.0 µM 95% | [5]; at 33.0 µM 85% | [5]; [17] 94% | [5]; at 50.0 µM 93% | [5]; at 100.0 µM 95% | [6]; [17] 74% | [6]; at 100.0 µM 90% | [7]; at 33.0 µM 91% | [7]; at 100.0 µM 97% | [8]; [17] 95% | [8]; at 50.0 µM 94.5% | [11]; at 33.0 µM 70% | [11]; [17] 90% | [11]; at 50.0 µM 83.8% | [11]; at 100.0 µM 92% | [12]; at 33.0 µM 92% | [12]; at 100.0 µM 97% | [15]; at 33.0 µM 83% | [15]; at 100.0 µM 95% | [13]; [17] 94% | [13]; at 50.0 µM 92.7% | [14]; at 100.0 µM 90%
inactive: [1]; at 1.2 µM 0% | [1]; at 3.7 µM 5% | [1]; at 11.0 µM 14% | [1]; at 33.0 µM 53% | [2]; at 1.2 µM 2% | [2]; at 3.7 µM 3% | [2]; at 11.0 µM 13% | [2]; at 33.0 µM 42% | [3]; at 1.2 µM -2% | [3]; at 3.7 µM 1% | [3]; at 11.0 µM -1% | [3]; at 33.0 µM 2% | [3]; at 100.0 µM 4% | [4]; at 1.2 µM 4% | [4]; at 3.7 µM -1% | [4]; at 11.0 µM 14% | [5]; at 1.2 µM 3% | [5]; at 3.7 µM 13% | [5]; [16] -15% | [5]; at 11.0 µM 27% | [6]; at 1.2 µM 0% | [6]; at 3.7 µM 8% | [6]; [16] 3% | [6]; at 11.0 µM 14% | [6]; at 33.0 µM 30% | [6]; at 50.0 µM 52.1% | [7]; at 1.2 µM -3% | [7]; at 3.7 µM 6% | [7]; at 11.0 µM 24% | [8]; [16] -6% | [9]; at 1.2 µM 5% | [9]; at 3.7 µM 9% | [9]; at 11.0 µM 13% | [9]; at 33.0 µM 25% | [9]; at 100.0 µM 42% | [10]; [16] -2% | [10]; [17] 14% | [10]; at 50.0 µM 13.6% | [11]; at 1.2 µM 5% | [11]; at 3.7 µM -14% | [11]; [16] -17% | [11]; at 11.0 µM 9% | [12]; at 1.2 µM 2% | [12]; at 3.7 µM 4% | [12]; at 11.0 µM 29% | [15]; at 1.2 µM -1% | [15]; at 3.7 µM 1% | [15]; at 11.0 µM 14% | [13]; [16] 0% | [14]; at 1.2 µM 1% | [14]; at 3.7 µM 4% | [14]; at 11.0 µM 10% | [14]; at 33.0 µM 60%
